Shown are actives, neighbours in structure and some others; about 8.7% of the full set was active somewhere.
HP1b chromo inh: blocks HP1-beta chromodomain binding to methylated histone tails. P83916. AlphaScreen HP1-beta / biotin-H3K9me3 peptide binding. Potency, µM (top dose mostly 114 µM), for the others: at the top dose activity change, negative = inhibition, actives largely listed as inhibitors. 390,000 tested, 0.56% active. AID 540317; also: nearly all actives have a fitted effect of over 70% in size
Target sequence (P83916 whole entry, looked up): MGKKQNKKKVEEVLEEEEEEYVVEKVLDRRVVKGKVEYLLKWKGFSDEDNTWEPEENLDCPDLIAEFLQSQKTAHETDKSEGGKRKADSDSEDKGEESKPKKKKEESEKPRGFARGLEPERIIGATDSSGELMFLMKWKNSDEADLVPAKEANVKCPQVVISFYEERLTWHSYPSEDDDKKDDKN
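HP1-beta protein (50 nM final) preincubated 30 min at room temperature with biotinylated H3(1-18)K9me3 peptide (50 nM) in PBS pH 7.4, 0.01% Tween-20, then compound added for 30 min. AlphaScreen streptavidin donor/nickel chelate acceptor beads (10 ug/mL final), 30 min dark, luminescence read.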
JMJD2A Tudor inh: blocks the human JMJD2A Tudor domain. O75164. AlphaScreen JMJD2A-Tudor / H3K4me3 peptide binding. Potency, µM (titrated, usually from 114 µM), for the others: top-dose activity change, negative = inhibition, usual class: inhibitors. 390,000 tested, 4.4% active; also: % is scaled to controls: 0 for no effect and ±100 for the full control effect; nearly all actives have a fitted effect of over 50% in size
G9a inh: G9a (human) methyltransferase inhibition; G9a H3K9 monomethylation, AlphaScreen, 2 h; Potency, µM (top dose mostly 102 µM), for inactives: at the top dose activity, negative = inhibition, usual class: inhibitors; 350,000 tested, 8.8% active; AID 504332; also: % is scaled to controls: 0 for no effect and ±100 for the full control effect; nearly all actives have a fitted effect of over 75% in size
Target sequence (Q96KQ7 913-1193 limits assumed): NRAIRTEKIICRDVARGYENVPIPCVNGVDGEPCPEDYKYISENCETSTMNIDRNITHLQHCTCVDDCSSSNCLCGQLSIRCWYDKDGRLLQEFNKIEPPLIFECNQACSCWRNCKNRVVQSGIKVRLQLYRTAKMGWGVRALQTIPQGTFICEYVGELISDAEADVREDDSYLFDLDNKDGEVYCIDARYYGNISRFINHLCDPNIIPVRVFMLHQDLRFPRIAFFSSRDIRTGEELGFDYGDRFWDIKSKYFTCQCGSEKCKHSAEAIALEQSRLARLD
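Enzyme 20 nM + cpd, 15 min RT; add b-H3K9 pep 500 nM / SAM 20 uM; 2 h RT; anti-H3K9me1 Ab 0.5 ug/mL + SA donor / anti-rabbit acceptor beads 20 ug/mL each, 10 min; AlphaScreen read.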
12-LOX inh: ALOX12 (human) lipoxygenase inhibition; P18054; purified 12hLO, xylenol orange hydroperoxide absorbance; Potency, µM (titrated, usually from 108 µM), for inactives: at the highest dose activity change, negative = inhibition, hits mostly inhibitors; 580,000 tested, 1.1% active; AID 1671190; also: % is scaled to controls: 0 for no effect and ±100 for the full control effect
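Purified human 12hLO (150 nM final) in 25 mM Hepes, 0.01% Triton X-100, pH 7.0 was preincubated 15 min at room temperature with compound. Then 40 uM arachidonic acid was added, 30 min. Hydroperoxide was read by Fe-XO absorbance ratio 573/405 nm.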
Sfp inh: Sfp phosphopantetheinyl transferase inhibition | Biochemical Sfp PPTase activity, qHTS | Potency, µM, without a hit: largest response in the series, negative = inhibition, usual class: inhibitors | 310,000 tested, 3.5% active | Q9F4F7;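 also: the enzyme is Sfp with the accession as filed and its product quenches rhodamine fluorescence; 0% = enzyme reaction without inhibitor and -100% = no enzyme wells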
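Fluorescence-quenching assay: 15 nM Sfp-PPTase preincubated 15 min at room temperature with compound, then 5 uM rhodamine-CoA and 12.5 uM BHQ-2-labelled YbbR peptide added. Fluorescence (ex 525/em 598 nm) read at start and after 30 min; difference gives rate.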
BAZ2B inh: BAZ2B (human) inhibition. Q9UIF8. AlphaScreen BAZ2B-H3K14Ac peptide displacement. Potency, µM (titrated, usually from 114 µM), inactives show at the highest dose activity change, negative = inhibition, actives largely listed as inhibitors. 360,000 tested, 4.4% active. AID 504333; also: % is scaled to controls: 0 for no effect and ±100 for the full control effect; nearly all actives have a fitted effect of over 60% in size
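AlphaScreen luminescence quantifies BAZ2B engagement of H3K14Ac peptide; the protein and biotinylated peptide are both at 50 nM final, buffer PBS pH 7.4 with 0.01% Tween-20, all steps at room temperature.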
An asterisk follows results filed as active; ? = inconclusive; · = no result given; [ ] = remark or other dose. Calls follow the shape of the dose curve; as a rule, active = well fitted curve in the direction sought with a large enough effect; inconclusive = small, poorly fitted or top-dose-only effect, or another doubt; inactive = no such curve, though single readings can be large; an effect the other way counts as inactive or inconclusive. Potency is read from the fitted curve at half-maximal effect.

SMILES	HP1b chromo inh	JMJD2A Tudor inh	G9a inh	12-LOX inh	Sfp inh	BAZ2B inh
Cc1nc(NCc2ccc3c(c2)OCO3)c2oc3ccccc3c2n1	1%	-32%	?	22µM*	-2%	-9%
Cc1ccc(C)n1/N=C1/NC(=O)CS1	-50%	79µM*	-50%	-23%	?	-8%
Cc1ccc(S(=O)(=O)NNC(=O)C2CCN(Cc3ccccc3)CC2)cc1	43%	79µM*	21%[59 µM]	0%	21%	-5%
CCN(CC)c1nc2ccccc2nc1C(=O)Nc1cccc(C)c1C	·	·	·	16%	·	·
CC(Sc1nnc(-c2cccnc2)n1N)C(=O)NCCC1=CCCCC1 (stereo unspecified)	8%	-12%	56µM*	-3%	·	7%
O=C(c1noc2c1CCc1ccccc1-2)N1CCc2ccccc2C1	·	·	3%[12.7 µM]	·	1µM*	21%
CC(C)(C)c1cc(CCC(=O)N2CCCC2)cc(C(C)(C)C)c1O	16%	-3%	49%	-5%	12%	-16%
Cc1oc(-c2ccccc2F)nc1CS(=O)(=O)CC(=O)N1CCN(Cc2ccccc2)CC1	11%	-20%	50µM*	12%	16%	-22%
NC(N)=N/N=C/c1ccc(Br)cc1	20%	-15%	-30%	-35%	5%	-13%
O=C(NCC(c1ccco1)N1CCc2ccccc2C1)c1ccccc1 (stereo unspecified)	26%	-17%	7%	?	·	0%
CCO[C@H]1CN(C(=O)CCc2ccc(-c3ccccc3)cc2)C[C@@H]1O	·	·	·	23%	·	·
Cc1cc(/C=C/c2nc3c(ccc4ccccc43)s2)cc(C)c1O	·	·	·	6.3µM*	·	·
Oc1cccc(NC(=S)Nc2ccccc2)c1	31%	-15%	50µM*	0%	-4%	-8%
COc1ccc(S(=O)(=O)Oc2ccc(C(=S)N3CCOCC3)cc2OC)cc1	20%	-22%	·	0%	2%	-4%
Cn1ccnc1SCC(=O)c1ccc(Br)cc1	-14%	?	50µM*	-22%[57.4 µM]	-16%	?
CC1(Cc2ccc3c(c2)OCO3)CCCN(C(=O)c2ccccc2-n2cncn2)C1 (stereo unspecified)	·	·	·	9%	·	·
COc1ccc(Nc2ccc3c(c2)=NC2(CCCCC2)[N+]=3[O-])cc1	?	22µM*	?	0%	-20%	40µM*
Cc1cc(C)nc(SCC(=O)Nc2ccc(S(=O)(=O)Nc3ncccn3)cc2)n1	24%	3%	·	-1%	13µM*	-15%
CC1(C)[C@H]2CC[C@@H](CNC(=O)c3ccc4c(c3)OCO4)[C@@H]1C2	·	·	·	9%[176 µM]	·	·
O=[N+]([O-])c1ccc(C2=NN(CCO)C(=Nc3ccc(OC(F)(F)F)cc3)SC2)cc1	?	?	16µM*	0%	-19%	?
COc1ccc(S(=O)(=O)N2CCN(CC(=O)Nc3c(C)n[nH]c3C)CC2)cc1OC	?	0.89µM*	·	0.56µM*	·	·
COCCNC(=O)c1coc(COc2ccc3c(c2)C(c2ccc(F)cc2)N(C(=O)C(C)C)CC3)n1 (stereo unspecified)	·	·	·	18%	·	·
N#Cc1ccc(C(=O)N2CCN(c3oc(C4CC4)nc3C#N)CC2)cc1	·	·	·	4%	·	·
CCCN(CCC)c1nc(OC(C(F)(F)F)C(F)(F)F)nc(N2CCOCC2)n1	·	·	·	-5%	·	·
CCOC(=O)c1c(NC(=O)c2cccs2)sc2c1CCN(C(=O)OCC)C2	106%	22%	-49%[59 µM]	123%	?	-3%
SMILES	HP1b chromo inh	JMJD2A Tudor inh	G9a inh	12-LOX inh	Sfp inh	BAZ2B inh
COc1ccc(/C=N\NC(=O)c2cc(O)c(O)c(O)c2)cc1CN1CCN(c2ccc(F)cc2)CC1	?	56µM*	7.1µM*	?	14µM*	35µM*
OC(c1ccccc1)(c1ccccc1)C1CCN(CCCOc2ccc(-c3ccc(F)cc3F)cc2)CC1	·	·	·	40µM*	·	·
CCNC(=O)CCSc1nc(C)cc(C)n1	10%	?	3.5µM*	?	32µM*	0%
Cc1ccc(-c2nn(CCC(=O)Nc3ccc(Cl)cc3)c(=O)c3ccccc23)cc1	·	·	·	-7%	·	·
Cc1cc(C)c2nc(N3C(=O)C(O)=C(C(=O)c4ccco4)C3c3ccc(O)cc3)sc2c1 (stereo unspecified)	-8%	?	?	25µM*	·	?
O=C(O)c1ccc2nc(-c3ccco3)c(-c3ccco3)nc2c1	?	25µM*	-123%[12.7 µM]	?	7.9µM*	10µM*
CC(=O)N1Cc2ccccc2CC2(CCCN(CC3CCNC3)C2)C1 (stereo unspecified)	·	·	·	8.9µM*	·	·
Cc1cc(NN)nc2ccc(Cl)cc12	25%	?	14µM*	?	11µM*	-16%
O=C(NNC(=O)c1ccc(NC(=O)c2ccccc2)cc1)Nc1ccccc1	15%	?	?	-15%	-3%	71µM*
CCOC(=O)C1=C(C)NC2=C(C(=O)c3ccccc32)C1c1ccc(OCc2ccccc2)cc1 (stereo unspecified)	·	·	·	-2%	·	·
N#Cc1ccc(N2CCc3ccccc3C2)c([N+](=O)[O-])c1	5%	?	?	10%	45µM*	?
COc1ccccc1C(=O)NNC(=S)NC(=O)c1ccco1	24%	-29%	28µM*	-30%	-6%	7%
COCCn1c(=S)[nH]c2ncccc2c1=O	16%	14µM*	?	?	-21%	-23%
O=C(Cn1nc(-c2ccc(Cl)cc2)c2ccccc2c1=O)N1CCCC1	·	·	·	-10%	·	·
O=C(Nc1ccc(Cl)cc1Cl)c1c[nH]c2cccnc12	·	·	·	31%	·	·
Cc1ccc([N+](=O)[O-])cc1S(=O)(=O)NCCc1cn2ccccc2n1	29%	-15%	·	3%	21%	-23%
CCCNc1c(NC(=O)NCCCOC)c(=O)oc2ccccc12	·	·	·	10%	·	·
CCc1nnc2n1N=C(c1ccc(OC)cc1)CS2	32%	-22%	-19%[59 µM]	-20%	16%	-5%
CC(=O)c1ccc(Nc2nc(-c3sc(C)nc3C)cs2)cc1	·	·	·	-10%	·	·
CN1C(=O)Nc2cccc3cccc1c23	17%	-6%	-14%	-50%	-5%	-20%
C=Cc1ccc2c(c1)N(C)C(=C)S2	-6%	?	8.9µM*	?	10µM*	-26%

Screening results as filed in PubChem.
